Test results as given in the supplement of paper PMC7695840.

tested on: Staphylococcus aureus MW2 (mecA+); assay: normalized DsRed fluorescence (growth of mecA+ strain) (fraction of control range); higher = more growth of mecA+ strain; settings: compound concentration: 150 uM; cefoxitin: subinhibitory; fluorescent label: DsRed
Method in brief: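 S. aureus MW2 cells, pre-induced, were used as a 1:1 mix of a DsRed strain carrying the gene and a GFP strain lacking it, in LB with a subinhibitory antibiotic dose set each day. At 5 µL/well they were placed onto 150 μM compound (1.5% DMSO) in 1536-well plates, one replicate, and kept unshaken for 20 h at 37 °C, 90% humidity. After DsRed (540/590) and GFP (485/520) reads scaled per plate to single-strain control medians, plates with high untreated ratios and rows with DsRed/GFP >10 were excluded.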

| SMILES | normalized DsRed fluorescence |
| --- | --- |
| OCC(S)CS (stereo not given) | 0.549 |
| CCCN(CCC)C(=O)C(CCC(=O)O)NC(=O)c1ccccc1 (stereo not given) | 0.55 |
| CN(C)CCOc1ccc(/C(=C(/CCCl)c2ccccc2)c2ccccc2)cc1 | 0.0394 |
| Cc1c(C(=O)NN2CCCCC2)nn(-c2ccc(Cl)cc2Cl)c1-c1ccc(Cl)cc1 | 0.769 |
| CNCCc1ccccn1 | 0.969 |
| O=C(NCC(O)CO)c1c(I)c(C(=O)NCC(O)CO)c(I)c(N(CCO)C(=O)CO)c1I (stereo not given) | 1.04 |
| C[C@@H](c1ncncc1F)[C@](O)(Cn1cncn1)c1ccc(F)cc1F | 0.766 |
| CC(C)(C)NCC(O)COc1cccc2c1CCC(=O)N2 (stereo not given) | 1.11 |
| CC(=O)c1ccc2c(c1)N(CCCN(C)C)c1ccccc1S2 | 1.27 |
| NS(=O)(=O)c1cc2c(cc1Cl)NC(C(Cl)Cl)NS2(=O)=O (stereo not given) | 0.814 |
| N=C(N)N | 0.654 |
| OC[C@H]1O[C@@H](O[C@@H]2[C@@H](CO)O[C@](O)(CO)[C@H]2O)[C@H](O)[C@@H](O)[C@H]1O | 0.712 |
| NNc1nncc2ccccc12 | 0.694 |
| CC(C)c1nc(N(C)S(C)(=O)=O)nc(-c2ccc(F)cc2)c1/C=C/[C@@H](O)C[C@@H](O)CC(=O)O | 0.514 |
| CN1CCC(OC(c2ccccc2)c2ccccc2)CC1 | 1.1 |
| NC[C@H]1O[C@H](O[C@H]2[C@H](O[C@@H]3O[C@H](CO)[C@@H](O)[C@H]3O)[C@@H](O)[C@H](N)C[C@@H]2N)[C@H](N)[C@@H](O)[C@@H]1O | 0.685 |
| O=C(NCCN1CCOCC1)c1ccc(Cl)cc1 [Moclobemide] | 0.739 |
| O=C(NCCO[N+](=O)[O-])c1cccnc1 [Nicorandil (Ikorel)] | 0.986 |
| CN(c1nccc(=O)[nH]1)C1CCN(c2nc3ccccc3n2Cc2ccc(F)cc2)CC1 [Mizolastine (Mizollen)] | 0.462 |
| O=C(Oc1ccccc1C(=O)O)c1ccccc1O | 0.236 |

| SMILES | normalized DsRed fluorescence |
| --- | --- |
| CNCC[C@H](Oc1cccc2ccccc12)c1cccs1 | 0.838 |
| CC1(C)O[C@@H]2[C@@H](CO[C@@]3(COS(N)(=O)=O)OC(C)(C)O[C@@H]23)O1 | 0.547 |
| CC1=C(C(=O)O)N2C(=O)[C@@H](NC(=O)[C@H](N)c3ccc(O)cc3)[C@H]2SC1 | 1.2 |
| CC(=O)OCC(=O)[C@@]12N=C(C)O[C@@H]1C[C@H]1[C@@H]3CCC4=CC(=O)C=C[C@]4(C)[C@H]3[C@@H](O)C[C@@]12C | 0.567 |
| CCN[C@@H]1C[C@H](N)[C@@H](O[C@H]2OC(CN)=CC[C@H]2N)[C@H](O)[C@H]1O[C@H]1OC[C@](C)(O)[C@H](NC)[C@H]1O | 0.952 |
| CCOc1ccc(NC(C)=O)cc1 | 0.668 |
| CN(C)CCC=C1c2ccccc2C=Cc2ccccc21 | 1.21 |
| CCCc1cc(=O)[nH]c(=S)[nH]1 | 0.582 |
| CCCNS(=O)(=O)Nc1ncnc(OCCOc2ncc(Br)cn2)c1-c1ccc(Br)cc1 [Macitentan] | 0.379 |
| CC(=O)NS(=O)(=O)c1ccc(N)cc1 | 0.694 |
| O=C1CN(/N=C/c2ccc([N+](=O)[O-])o2)C(=O)N1 | 0.0533 |
| c1ccc2c(CC3=NCCN3)cccc2c1 | 0.668 |
| O=C(O)c1cccc(-c2noc(-c3ccccc3F)n2)c1 [PTC124 (Ataluren)] | 0.473 |
| CCCC(=O)OCOC(=O)C1=C(C)NC(C)=C(C(=O)OC)C1c1cccc(Cl)c1Cl (stereo not given) [Cleviprex (Clevidipine)] | 0.595 |
| CN(C)CCCN1c2ccccc2CCc2ccccc21 | 1.83 |
| CC(C)(CO)[C@@H](O)C(=O)NCCCO | 0.653 |
| COc1ccc(CC2c3cc(OC)c(OC)cc3CC[N+]2(C)CCC(=O)OCCCCCOC(=O)CC[N+]2(C)CCc3cc(OC)c(OC)cc3C2Cc2ccc(OC)c(OC)c2)cc1OC (stereo not given) | 0.862 |
| CC(C)OC(=O)C(C)(C)Oc1ccc(C(=O)c2ccc(Cl)cc2)cc1 | 0.698 |
| CCCCN1CCCCC1C(=O)Nc1c(C)cccc1C (stereo not given) | 0.887 |
| Cc1ccc(C(=O)c2ccc(CC(=O)O)n2C)cc1 | 0.279 |
